Some test systems named below: DU-145 prostate; K-562 leukemia; MALME-3M melanoma; MDA-MB-231 breast; RXF 393 renal; SF-268 CNS; SF-295 CNS; SF-539 CNS; UACC-257 melanoma; M14 melanoma; HCT-15 colon; HT29 colon; SNB-75 CNS; SNB-19 CNS; U251 CNS; SK-MEL-5 melanoma; UACC-62 melanoma; LOX IMVI melanoma; SK-MEL-28 melanoma; PC-3 prostate.
Common to all, as to assay: NCI-60 one-dose screen, 48 h (100 = growth as untreated, 0 = no growth, -100 = all killed)
Holding throughout (conditions): 10 µM unless noted

Compounds without any hit were thinned out: in the full panel of roughly 83,000, 20% have a hit.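 Percent growth is the endpoint: 0 to 100 indicates growth inhibition (40 means 60% inhibition), 0 means no net growth, and negative values indicate cell death.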 A number with no mark means an inactive call. Activity calls are given as the source filed them. The calls were made as follows: active = growth percent below 10; inactive = the rest.

These results are taken from PubChem BioAssay (NCI).

Regarding `C#CCOc1ccc2ncnc(N3CCC(NC(=O)CCl)CC3)c2c1`, the growth with DU-145 prostate was 72.8% [8.25 µM]; in the assay on K-562 leukemia, 81.5% [8.25 µM]; with MALME-3M melanoma, 83.9% [8.25 µM]; in the assay with MDA-MB-231 breast, 96.1% [8.25 µM]; in the assay on RXF 393 renal, 16% [8.25 µM]; with SF-268 CNS, 49.1% [8.25 µM]. The growth in the assay with SF-295 CNS was 109% [8.25 µM]; in the assay with SF-539 CNS it was 74.6% [8.25 µM]; with UACC-257 melanoma, 79.7% [8.25 µM]; with M14 melanoma, 72.8% [8.25 µM]; in the assay on HCT-15 colon, 67.7% [8.25 µM]; with HT29 colon, 64.9% [8.25 µM]. In addition, the growth in the assay with SNB-75 CNS is 24.2% [8.25 µM]; in the assay with SNB-19 CNS, 77.9% [8.25 µM]; with U251 CNS, 66.1% [8.25 µM]; with SK-MEL-5 melanoma, 75% [8.25 µM]; with UACC-62 melanoma, 72.7% [8.25 µM]; in the assay with LOX IMVI melanoma it was 78.1% [8.25 µM]. Further, in the assay with SK-MEL-28 melanoma, the growth is 77.5% [8.25 µM].

For the compound `Cc1ccc2c(C(C[N+](=O)[O-])c3ccco3)c(-c3ccccc3)[nH]c2c1` (stereo not drawn), the growth with DU-145 prostate was 49.6%; with K-562 leukemia, 11.5%; in the assay with MALME-3M melanoma it was 47.1%; with MDA-MB-231 breast, 41.8%; with RXF 393 renal it was 35.2%; with SF-268 CNS it was 37.8%. Also, the growth in the assay on SF-295 CNS is 7.56% (active); with SF-539 CNS, 20.4%; in the assay on UACC-257 melanoma, 43.4%; in the assay with M14 melanoma it was 7.34% (active); in the assay with HCT-15 colon it was 19.5%; in the assay on HT29 colon, 5.24% (active). Also, the growth is -5.04% (active) in the assay with SNB-75 CNS; 38.5% with SNB-19 CNS; 25.8% with U251 CNS; 35.6% in the assay on SK-MEL-5 melanoma; 35.1% in the assay on UACC-62 melanoma; 23.5% in the assay with LOX IMVI melanoma. Besides, in the assay on SK-MEL-28 melanoma, the growth is 60.3%.

As for `Cc1oc(-c2ccc(Cl)cc2Cl)cc1C(=O)Nc1nccs1`, the growth is 104% in the assay with DU-145 prostate; 95.1% with K-562 leukemia; 85.1% with MALME-3M melanoma; 83.2% in the assay on MDA-MB-231 breast; 88.2% with RXF 393 renal; 100% in the assay on SF-268 CNS. In addition, the growth is 87% in the assay with SF-295 CNS; 95.9% in the assay with SF-539 CNS; 114% in the assay on UACC-257 melanoma; 99.5% in the assay on M14 melanoma; 85.6% with HCT-15 colon; 86.6% in the assay on HT29 colon. The growth in the assay on SNB-75 CNS was 84.4%; in the assay on SNB-19 CNS it was 98.8%; in the assay on PC-3 prostate, 96.6%; with SK-MEL-5 melanoma, 97.1%; in the assay with UACC-62 melanoma, 91.7%; with LOX IMVI melanoma, 79.1%. The growth with SK-MEL-28 melanoma was 105%.

As to `O=C(N/N=C/c1c[nH]c2ccccc12)c1cc(-c2ccccc2)on1`, the growth was 100% with DU-145 prostate; 55.4% in the assay on K-562 leukemia; 94.8% in the assay on MALME-3M melanoma; 89.4% in the assay on MDA-MB-231 breast; 97.8% with RXF 393 renal; 85.9% with SF-268 CNS. The growth in the assay on SF-295 CNS is 98.2%; with SF-539 CNS, 84.6%; in the assay on UACC-257 melanoma it was 102%; in the assay on M14 melanoma, 88.6%; with HCT-15 colon, 71.2%; in the assay with HT29 colon, 102%. Also, the growth with SNB-75 CNS was 67%; with SNB-19 CNS it was 89.8%; in the assay on PC-3 prostate it was 88%; with SK-MEL-5 melanoma, 91.3%; with UACC-62 melanoma, 62.8%; with LOX IMVI melanoma it was 56.3%. Further, in the assay with SK-MEL-28 melanoma, the growth is 106%.

As for `O=C1/C(=C/c2ccc3c(c2)OCO3)SC(=S)N1CCc1ccc(O)cc1`, the growth in the assay on DU-145 prostate is 52.3%; with K-562 leukemia it was 95.8%; in the assay on MALME-3M melanoma, 89.5%; in the assay with MDA-MB-231 breast, 91.2%; in the assay with RXF 393 renal, 111%; in the assay on SF-268 CNS, 95.2%. Further, the growth was 99.5% in the assay on SF-295 CNS; 91.8% in the assay on SF-539 CNS; 99.7% in the assay with UACC-257 melanoma; 94.4% in the assay with M14 melanoma; 93% with HCT-15 colon; 113% in the assay on HT29 colon. In addition, the growth in the assay on SNB-75 CNS was 83.7%; in the assay with SNB-19 CNS it was 95.5%; in the assay on U251 CNS it was 102%; with SK-MEL-5 melanoma it was 98.2%; with UACC-62 melanoma, 88%; in the assay on LOX IMVI melanoma it was 91.3%. The growth in the assay with SK-MEL-28 melanoma was 104%.

In the case of `COc1ccc(-c2cc(NC(=O)Nc3ccc4ncsc4c3)no2)cc1`, the growth in the assay with DU-145 prostate was 108%; with K-562 leukemia, 101%; in the assay on MALME-3M melanoma, 112%; with MDA-MB-231 breast it was 103%; in the assay on RXF 393 renal, 129%; with SF-268 CNS, 105%. The growth in the assay with SF-295 CNS was 89.1%; with SF-539 CNS, 102%; in the assay with UACC-257 melanoma it was 115%; with M14 melanoma, 106%; with HCT-15 colon, 96.5%; with HT29 colon, 97.2%. Moreover, the growth with SNB-75 CNS is 60.2%; with SNB-19 CNS, 92.9%; in the assay with PC-3 prostate it was 92.6%; in the assay with SK-MEL-5 melanoma, 99.5%; in the assay with UACC-62 melanoma it was 95.9%; in the assay with LOX IMVI melanoma, 102%. Also, the growth in the assay with SK-MEL-28 melanoma is 108%.

As to `CN(C)CCN1C(=O)c2cccc3c(N)ccc(c23)C1=O`, the growth in the assay with DU-145 prostate was 25.9%; with K-562 leukemia, 2.08% (active); in the assay on MALME-3M melanoma, 46.7%; with MDA-MB-231 breast it was 58.3%; in the assay on RXF 393 renal it was 4.79% (active); with SF-268 CNS, 17.5%. For the same compound, the growth in the assay on SF-295 CNS was 21.4%; with SF-539 CNS it was 19.4%; in the assay on UACC-257 melanoma it was 9.42% (active); with M14 melanoma, 34.4%; in the assay with HCT-15 colon it was 23.2%; in the assay on HT29 colon, 13.5%. Also, the growth is 56.9% in the assay on SNB-75 CNS; 27.3% with SNB-19 CNS; 22.5% in the assay on U251 CNS; -21.8% (active) with SK-MEL-5 melanoma; 33.1% in the assay on UACC-62 melanoma; 5.28% (active) with LOX IMVI melanoma. Besides, the growth in the assay on SK-MEL-28 melanoma is 71.2%.
